These results are taken from PubChem BioAssay AID686922 (National Center for Advancing Translational Sciences (NCATS), 2013).

Values joined by “and” are separate entries in the source; they are usually repeats but may differ in a detail not shown here. Equal entries are not always repeated. Records with an inconclusive call do not appear. Where a call stands in place of a potency, no number is given. Active and inactive are the calls of the source. Calls come from the whole dose curve; as a rule, active = well fitted inhibition curve with a large enough effect; inconclusive = small, poorly fitted or top-dose-only effect; inactive = no such curve, though single readings can be large or run the other way.

The assay can be described thus: qHTS screen for inhibitors of ELG1-dependent DNA repair in human embryonic kidney (HEK293T) cells expressing luciferase-tagged ELG1: MMS Viability Assay for probe SAR. As to conditions: HEK293T ELG1-luc + MMS viability, CellTiter-Glo, 16 h; series mostly up to 46.1 µM. From the text:
Cancer cells divide rapidly compared to normal cells in the body. During cell division, cancer cells need to duplicate their genome by DNA replication. The failure of genome duplication leads to cancer cells' death. Therefore, inhibitors of DNA replication could specifically kill cancer cells. Based on this concept, many chemotherapeutic agents were developed and have been used to treat cancer patients. However, there are a limited number of agents available in the clinical setting, and some of those that do exist have low efficacy and severe side effects. Therefore, if we can find the compounds that effectively block DNA replication either by directly damaging DNA or by inhibiting other cellular mechanisms, the options for cancer treatment will be broadened. With this in mind, we developed a quantitative high-throughput ELG1-luciferase reporter gene assay. Small molecules that specifically block ELG1 function in response to DNA damage can be identified by monitoring the suppression of luciferase activity. Since ELG1 defines a pathway for repairing DNA damage, agents blocking ELG1 function can be used to sensitize cancer cells to chemotherapeutic agents whose mechanism of action involves the induction of DNA damage. Cytotoxicity of the active compounds in the ELG1 qHTS assay with MMS stimulation (AID 493125) was assessed using the CellTiter-Glo Luminescent Cell Viability Assay kit (Promega, USA). CellTiter-Glo measures the intracellular ATP present in metabolically active cells using Ultra-Glo as the luciferase to detect ATP levels. In brief, the luciferase in the buffer catalyzes the oxidation of luciferin to oxyluciferin and light which is dependent on ATP. […] DMSO and wells with media alone were used as positive and negative controls, respectively. Inactivity to this assay is the desirable outcome. NIH Molecular Libraries Probe Production Network [MLPCN] NIH Chemical Genomics Center [NCGC] MLPCN Grant: R03 MH092164 Assay Provider: Kyungjae Myung, NHGRI, NIH
ELG1-luc HEK293T cells will be seeded in 1536-well plates at a density of 2,000 cells/well. Approximately 5 hours after plating, compounds will be added to the plate by pin tool transfer and MMS will be added by FRD dispenser (final concentration of MMS = 10 µM). 16 hours following the addition of the compounds, cell viability will be measured using CellTiter Glo.
Background: Quantitative high-throughput screening tests each substance at several concentrations.
Regarding `Fc1ccc(Nc2cc(-c3ccccc3)nc(-c3ccncc3)n2)cc1F`, the Potency result is “inactive”.
For `Cc1cnccc1-c1nc(Nc2ccc(F)c(F)c2)c2ccccc2n1` the value was “inactive”; for `COc1ccc(-c2ccc(Nc3nc(-c4ccncc4)nc4ccccc34)cc2F)cc1F`, “inactive”; for `COc1cc(Nc2nc(-c3ccncc3)nc3ccccc23)ccc1N1CCN(C)CC1`, “inactive”.
As for `CCOC(=O)c1ccc2c(c1)c(C(C)=O)c(C)n2-c1ccc(OC)cc1`, the Potency result was “inactive”.
For `Fc1cc(Nc2nc(-c3ccncc3)nc3ccccc23)ccc1-c1ccc2[nH]ncc2c1` the value was “inactive”; for `Cc1cc(-c2nc(Nc3ccc(F)c(F)c3)c3ccccc3n2)ccn1`, “inactive”.
Turning to `Fc1cc(Nc2nc(-c3ccncc3)nc3ccccc23)ccc1-n1cncn1`, the Potency entry is “inactive”.
Consider `Nc1cc(-c2nc(Nc3ccc(F)c(F)c3)c3ccccc3n2)ccn1`, for which the Potency entry is “inactive”.
Consider `Fc1cc(Nc2nc(-c3ccncc3)nc3ccccc23)ccc1-c1cncnc1`, for which the Potency entry is “inactive”.
For the molecule `Fc1cc(Nc2nc(-c3ccncc3)nc3ccccc23)ccc1-c1cccc(C(F)(F)F)c1`, the Potency was 20.9 µM (active).
As to `CN1CCN(c2ccc(Nc3nc(-c4ccncc4)nc4ccccc34)cc2F)CC1`, the Potency entry was “inactive”.
For the molecule `Fc1cc(Nc2nc(-c3ccncc3)nc3ccccc23)ccc1-c1cccc(OC(F)F)c1`, the Potency result was “inactive”.
Take `Fc1cc(Nc2nc(-c3ccncc3)nc3ccccc23)ccc1OCC(F)(F)F`: the Potency result is “inactive”.
For `Fc1ccc(Nc2nc(-c3ccncc3)nc3ccccc23)cc1F` the value was “inactive”; for `O=[N+]([O-])c1ccc(-c2nc(Nc3ccc(F)c(F)c3)c3ccccc3n2)cc1`, “inactive”.
As to `Fc1cc(Nc2nc(-c3ccncc3)nc3ccccc23)ccc1-c1ccncc1`, the Potency result is “inactive”.
For `Cc1cc(-c2nc(Nc3ccc(F)c(F)c3)c3ccccc3n2)cc(C)n1` the value was “inactive”; for `Fc1cc(Nc2nc(-c3ccncc3)nc3ccccc23)ccc1C(F)(F)F`, 7.43 µM (active) and 16.6 µM (active); for `COc1cnccc1-c1nc(Nc2ccc(F)c(F)c2)c2ccccc2n1`, 16.6 µM (active).
For the molecule `Fc1ccc(Nc2nc(-c3ccncc3Cl)nc3ccccc23)cc1F`, the Potency entry was “inactive”.
With `COc1ccc(-c2nc(Nc3ccc(F)c(F)c3)c3ccccc3n2)cc1`, the Potency entry is “inactive”.
In the case of `Fc1ccc(Nc2nc(-c3ccnc(N4CCCCC4)c3)nc3ccccc23)cc1F`, the Potency result is “inactive”.
Consider `O=c1cc(-c2nc(Nc3ccc(F)c(F)c3)c3ccccc3n2)cc[nH]1`, for which the Potency entry is “inactive”.
For `Oc1ccc(Nc2nc(-c3ccncc3)nc3ccccc23)cc1F`, the Potency result is “inactive”.
`CSc1ccccc1-c1ccc(Nc2nc(-c3ccncc3)nc3ccccc23)cc1F`: the Potency entry was “inactive”.
As for `Fc1cc(Nc2nc(-c3ccncc3)nc3ccccc23)ccc1-c1ccc(F)c(F)c1F`, the Potency entry is “inactive”.
As to `Fc1ccc(-c2ccc(Nc3nc(-c4ccncc4)nc4ccccc34)cc2F)c(F)c1`, the Potency is 7.43 µM (active).
As for `COc1cc(Nc2nc(-c3ccncc3)nc3ccccc23)ccc1NS(C)(=O)=O`, the Potency entry was “inactive”.
For the molecule `Fc1cccc(Nc2nc(-c3ccncc3)nc3ccccc23)c1`, the Potency result was “inactive”.
Regarding `COc1ccc(-n2c(C)c(C(C)=O)c3cc(O)ccc32)cc1`, the Potency entry is “inactive”.
As to `Fc1cc(Nc2nc(-c3ccncc3)nc3ccccc23)ccc1-c1cn[nH]c1`, the Potency result is “inactive”.
With `COc1cc(Nc2nc(-c3ccncc3)nc3ccccc23)ccc1F`, the Potency was 23.5 µM (active) and 20.9 µM (active).
`Fc1ccc(-c2nc(-c3ccncc3)nc3ccccc23)cc1F`: the Potency entry is “inactive”.
Consider `Fc1cc(Nc2nc(-c3ccncc3)nc3ccccc23)ccc1-c1cc(F)c(F)c(F)c1`, for which the Potency result is “inactive”.
Consider `Fc1cccc(-c2ccc(Nc3nc(-c4ccncc4)nc4ccccc34)cc2F)c1`, for which the Potency result is “inactive”.
Regarding `COc1nccc(-c2nc(Nc3ccc(F)c(F)c3)c3ccccc3n2)c1Cl`, the Potency result is “inactive”.
Take `Fc1ccc(Nc2nc(-c3ccnc(C(F)(F)F)c3)nc3ccccc23)cc1F`: the Potency was 20.9 µM (active).
As to `Fc1cc(Nc2nc(-c3ccncc3)nc3ccccc23)ccc1-c1cccnc1`, the Potency result was “inactive”.
Consider `COc1cc(-c2nc(Nc3ccc(F)c(F)c3)c3ccccc3n2)c(F)cn1`, for which the Potency is 23.5 µM (active).
